“And” between values parts separate entries of the source, which are not always exact repeats. Equal values may be shown once. In all, about 290,000 compounds went through this assay and about 3,000 (1%) were called active. This is one part of a sample in which actives are shown more often than they occur. Values without a mark were called inactive. No stated cut-off is given here; in the data, active means inhibition mostly above about 36% (no sharp cut-off); inactive means mostly below about 34%.

As usually defined, the inhibition is the change of the read-out against control, counted positive when it falls.

A short description of this assay: inhibition of NOD1-driven NF-kB reporter – cell-based, luminescence, uHTS, primary screen (AID 1578).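 Further: HEK-293T reporter cells stimulated with the NOD1 agonist gamma-tri-DAP.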 Particulars: NOD1-driven NF-kB luciferase reporter cells, at 4 µM, hits give high values. On the technique in general: Reporter assays use an easily measured gene product as a stand-in for the process of interest.
For `CN1CCN(c2nc3ccccc3nc2C(C#N)S(=O)(=O)c2ccccc2)CC1` (centres undefined), the inhibition is -5.2%.
`Clc1ccc(-c2nn3c(-c4ccncc4)nnc3s2)c(Cl)c1`: the inhibition was 59% (active).
As to `CC1CN(C(=O)c2cc3ccccc3oc2=O)CC(C)O1` (centres undefined), the inhibition was 0.9%.
Take `O=C(NCc1cccnc1)c1ccc2c(c1)C(=O)N(Cc1ccccc1)C2=O`: the inhibition is -4.4%.
Consider `COc1ccc2c(CC(=O)Nc3ccccc3OC)coc2c1`, for which the inhibition is 57.6% (active).
With `CCCCn1c(NC(=O)CC)c(C#N)c2nc3ccccc3nc21`, the inhibition was -7.1%.
On to `Cc1ccc(S(=O)(=O)Nc2ccccc2-c2ccccc2)cc1`, for which the inhibition is 18.4%.
Take `CN(C)C(=O)CN1CCN(c2nc3nonc3nc2N2CCCCC2)CC1`: the inhibition was -28.9%.
With `CN(C)S(=O)(=O)c1ccc(Oc2ccccc2)cc1`, the inhibition is -4.6%.
In the case of `c1ccc(COc2cccc(CNCc3cccs3)c2)cc1`, the inhibition was -31.8%.
With `COc1cccc(C(=O)Nc2nnc(S(=O)(=O)N(C)Cc3ccc(F)cc3)s2)c1`, the inhibition was 16.8%.
As to `COc1cccc(/C=C/c2n[nH]c(=O)c(C#N)c2C)c1`, the inhibition is -7.2%.
In the case of `Cc1cccc(N2C(=O)c3cccc4c(N)ccc(c34)C2=O)c1`, the inhibition was 26.2% (active).
Consider `Fc1ccccc1COc1ccc(Br)cc1CNCc1ccncc1`, for which the inhibition was 72.9% (active).
Turning to `O=C(Nc1cc(Sc2ccccn2)cc([N+](=O)[O-])c1)c1ccc([N+](=O)[O-])cc1`, the inhibition was 45.6%.
As for `CCOc1ccc(NC(=O)Nc2ccc(NC(C)=O)cc2)cc1`, the inhibition is -22.3%.
With `Cc1nc2c(=O)n(C)c(=O)n(C)c2nc1Cl`, the inhibition was 94.4% (active).
The figure for `O=C1C=C(c2cccs2)C[C@H](c2ccccc2)[C@H]1n1nnc([N+](=O)[O-])n1` is 42.1%.
With `CNC(=S)NNC(=O)c1sc2cc(C(F)(F)F)cnc2c1-c1ccccn1`, the inhibition is -34.8%.
`CN(Cc1ccccc1)c1ncnc(N)c1[N+](=O)[O-]`: the inhibition was 46%.
The figure for `CC1CC(=S)Nc2ccccc2N1Cc1ccccc1` (centres undefined) is -2.8%.
In the case of `O=c1c2ccccc2nc2n1CCS2`, the inhibition is -2.5%.
The figure for `Cc1ccc(C2C(=O)c3ccccc3C2=O)cc1` is -11%; for `O=c1cc(NS(=O)(=O)c2ccccc2)nc(SCc2c(Cl)cccc2Cl)[nH]1` it is 102% (active); for `Cc1ccc(C(c2nnnn2CS(=O)(=O)c2ccc(C)cc2)N2CCN(c3ncccn3)CC2)cc1` (centres undefined) it is -41.2%.
Take `N#C/C(=C\c1cccc([N+](=O)[O-])c1)c1nnc2n1CCCCC2`: the inhibition was 9%.
Turning to `O=C(NCc1ccco1)c1c[nH]c2ccc(S(=O)(=O)N3CCOCC3)cc2c1=O`, the inhibition is -21.1%.
`COc1cc(/C=C/C(=O)c2ccc(Cl)s2)cc(OC)c1O`: the inhibition was 76.4% (active).
The figure for `CC(=O)OC(C(=O)NC1CCCCC1)c1ccccc1F` (centres undefined) is -33.2%.
Consider `CCC(=O)Nc1nc2nc(C)cc(=O)n2[nH]1`, for which the inhibition was 57.1% (active).
With `Cc1cc(Cl)ccc1C(=O)C1CCCN(C(=O)c2cnn(C(C)C)c2)C1` (centres undefined) the figure was -17.9%; with `O=C(N/N=C/c1ccccn1)c1ccc(NC(=O)c2cccc([N+](=O)[O-])c2)cc1`, -22.2%; with `Oc1c(Cl)cc(Cl)cc1Sc1cc(Cl)cc(Cl)c1O`, -35.5%.
Turning to `Cc1cc(C)nc(-n2nc(C)c(Br)c2Nc2ccc(Br)cc2)n1`, the inhibition is -10.9%.
On to `CC(/C=C\c1cccnc1)=C/C(=O)O`, for which the inhibition was -5.6% and -22.2%.
With `CCOC(=O)CSc1nc(-c2ccccc2)nc2ccc(F)cc12` the figure was -21.7%; with `Cc1cc(SCC(=O)c2cccs2)n2nc(C)c(-c3ccc(Cl)cc3)c2n1`, 79.4% (active); with `N#C/C(=C\c1ccc(O)c([N+](=O)[O-])c1)C(=O)NCc1ccccc1`, -13.6%.
With `CCCCC(=O)Nc1nc2c(s1)COc1ccccc1-2`, the inhibition is 62.4% (active).
Turning to `COc1ccc(-c2cn(-c3ccc(Br)cc3)c3[n+]2CCS3)cc1`, the inhibition was -4.3%.
Take `Clc1ccc(-c2nnc(C3CC3)o2)cc1`: the inhibition was -15.4%.
With `COc1ccc(NC(=O)C(=O)NCCN2CCN(C(=O)c3ccc(C)cc3)CC2)cc1`, the inhibition is -23%.
The figure for `CC(=O)N/C(=C/c1ccccc1)C(=O)N1CCCCC1` is -19.2%; for `O=C(O)/C=C/C(=O)NC1CC1` it is -13.1%; for `COc1ccc(C2C(C#N)=C(N)Oc3c2c(C)nn3-c2ccccc2)cc1Cn1nc(C)c([N+](=O)[O-])c1C` (centres undefined) it is 85% (active).
With `COc1cc(C(=O)OCC(=O)Nc2cc(C)on2)ccc1OCc1ccccc1Cl` the figure was -69.5%.
Regarding `Cc1cccc(/C=C2\CCC(=C3SCCCS3)C2=O)c1`, the inhibition is 21.6%.
Take `Cc1coc2cc3oc(=O)c(CC(=O)N[C@@H](CC(C)C)C(=O)O)c(C)c3cc12`: the inhibition was -5.8%.
As to `COc1ccc2c(c1OC)C(=O)N(c1ncn[nH]1)C2`, the inhibition was -15.4%.
As for `COc1ccccc1C(=O)NNC(=O)C1CCCO1` (centres undefined), the inhibition was -10.6%.
With `Cc1nc2cc(NC(=O)N3CC4(C)CC3CC(C)(C)C4)ccc2n1C` (centres undefined), the inhibition is -31.3%.
Turning to `COc1cc(/C=C(\C#N)C(=O)Nc2ccccc2)ccc1OCCN1CCOCC1`, the inhibition is -28.7%.
As for `Cc1ccc(CNC(=O)C2CCCN(S(=O)(=O)c3c(C)[nH]c(=O)[nH]c3=O)C2)cc1` (centres undefined), the inhibition was -3.9%.
With `O=C(O)c1cccc(NC(=S)N/N=C/c2ccccn2)c1` the figure was 68.3% (active).
As to `Cc1ccc(-n2cc(C(=O)c3ccc(N4CCN(C)CC4)cc3)nn2)cc1Cl`, the inhibition was -52.8%.
For the molecule `COc1ccccc1OCCNC(=O)c1cc(SC)ccc1Cl`, the inhibition was -20.2%.
Regarding `CC(C)NC(=O)c1ccc2c(c1)N(CC(=O)N1CCCCC1)C(=O)C(C)(C)O2`, the inhibition was 1.4%.
As for `O=C(Nc1ccc2c(c1)nc1n2CCN(Cc2ccccc2)C1)c1cccs1`, the inhibition was 89.9% (active).
As to `Clc1ccc(/C=C/c2ncc[nH]2)c(Cl)c1`, the inhibition is -2%.
The figure for `Fc1ccc(NC(=S)Nc2cccnc2)c(F)c1F` is -19.1%; for `CCC(=O)Nc1nc2ccccc2n1CCN(C)C` it is -15.3%.
Regarding `Cc1ccc(S(=O)(=O)N2CCC(C(=O)NCCCN3CCCC3=O)CC2)cc1C`, the inhibition is -29.3%.
Turning to `O=c1c2ccccc2cnn1Cc1ccc(Br)cc1F`, the inhibition was -29.7%.
`Cc1ccc(-n2nnc(-c3nccs3)n2)cc1`: the inhibition was 77.8% (active).
In the case of `Cc1ccc2c(c1)[nH]c1c(N3CCN(Cc4ccc5c(c4)OCO5)CC3)ncnc12`, the inhibition is 58.5%.
As for `COc1ccc(-n2c(Cc3cccn3C)nnc2SCC(=O)Nc2cccc(C)c2C)cc1`, the inhibition is 33.3%.
Turning to `O=C(O)/C=C/C(=O)Nc1ccc(S(=O)(=O)Nc2nccs2)cc1`, the inhibition is -6.1%.
Consider `O=Cc1cn(CCC(=O)O)nc1-c1cccc2ccccc12`, for which the inhibition is -38.4%.
As to `O=C(O)c1ccccc1C(=O)Nc1ccc(Br)c(C(F)(F)F)c1`, the inhibition is -11.4%.
For `Cc1ccc(N/N=C(/Sc2nnnn2-c2ccccc2)C(=O)c2ccccc2)cc1`, the inhibition is -42.4%.
The figure for `CN1CCN(c2nc(-c3ccccc3)cc(C(F)(F)F)n2)CC1` is -26.3%; for `O=C1/C(=C/c2cccs2)COc2ccccc21` it is -19%; for `CCOC(=O)C1CCCN(C2=NC(=O)/C(=C/c3ccc(OC)cc3)S2)C1` (centres undefined) it is -6.7%.
For `O=C1NC(=S)S/C1=C\c1ccc2ccccc2c1`, the inhibition was 5.2%.
On to `Cc1ccc(C(=O)NS(=O)(=O)c2ccc(C)cc2)cc1`, for which the inhibition is -2.7%.
`N#C/C(=C(/O)c1ccc([N+](=O)[O-])o1)c1nc2ccccc2[nH]1`: the inhibition was -7.3%.
As for `COc1ccc(/C=N/Nc2nncn2N)cc1Br`, the inhibition is -19.1%.
Regarding `O=C(c1ccc(Cl)c([N+](=O)[O-])c1)N1CCN(c2ccccn2)CC1`, the inhibition is -1.9%.
In the case of `COC(=O)C1C(=O)c2c(n[nH]c2C)CC1(C)C` (centres undefined), the inhibition was -14.2%.
For `N#C/C(=C\N1CCN(Cc2ccc3c(c2)OCO3)CC1)c1nc2ccccc2s1`, the inhibition was 24.5%.
Regarding `Cc1ccc(CC2S/C(=N/c3ccccn3)NC2=O)cc1` (centres undefined), the inhibition is 17%.
As for `CCOC(=O)/C(C#N)=C\C1=C(N2CCOCC2)CC(C)(C)OC1`, the inhibition is -33.6%.
Consider `Oc1[nH]c2ccc(Br)cc2c1N=NC(=S)Nc1ccc(F)cc1`, for which the inhibition was -7.9%.
For the molecule `Clc1ccc(-n2ncc3c(N4CCCC4)ncnc32)cc1`, the inhibition is 39.9%.
Turning to `Oc1ccccc1C=Nc1ccccc1-c1nc2ccccc2[nH]1`, the inhibition was -7.6%.
For `Cc1ccc(-c2cc(C(F)F)n3ncc(C(=O)N4CCCCC4c4cccnc4)c3n2)cc1` (centres undefined), the inhibition is 2.1%.
For the molecule `O=C(CSC1=NC(=O)C(Cc2ccccc2)C(=O)N1)NC1CCCCC1` (centres undefined), the inhibition is -8.3%.
Consider `O=C(NCc1ccc(F)cc1)C(=O)Nc1nc(C23CC4CC(CC(C4)C2)C3)cs1`, for which the inhibition is 46.9%.
In the case of `O=C(OCC(=O)N1CCc2ccccc21)c1c2c(nc3ccccc13)CCCCC2`, the inhibition is 4.9%.
The figure for `COc1ccc(OC(=O)N2CCOCC2)cc1` is -16.5%.
With `O=C1C(=C2SCCCS2)CC/C1=C\c1ccc(F)cc1` the figure was 76.9% (active); with `O=C(Cn1c(=O)oc2cc(S(=O)(=O)N3CCCC3)ccc21)N1CCN(c2ccccn2)CC1`, -8%; with `ClCc1cc2ccccc2nc1Cl`, -27%.
`CC1=C(C)C(=O)C(CCCCC#CCCCC#CCO)=C(C)C1=O`: the inhibition is -6.7%.
Consider `COc1ccc(C2/C(=C(/O)c3ccc(C)cc3)C(=O)C(=O)N2C)c(OC)c1` (centres undefined), for which the inhibition is -29.5%.
As to `CCC(=O)NC(C)C(c1cccs1)N1CCN(Cc2ccccc2)CC1` (centres undefined), the inhibition is -18.4%.
As to `Cn1c(SCC(=O)NC2CCCCC2)nnc1-c1cccc(N)c1`, the inhibition was 46.1% (active).
With `CCN1C(=O)S/C(=C/c2ccc(Sc3nc4ccccc4[nH]3)o2)C1=O`, the inhibition was 38.6%.
Consider `CCN(CC)S(=O)(=O)c1ccc(N2CCOCC2)c(NC(=O)c2ccc3ccccc3c2)c1`, for which the inhibition was -17%.

The record behind these values is PubChem BioAssay AID1578 (Sanford-Burnham Center for Chemical Genomics, 2009).
